From article PMC11006913 come the findings set out here.

Positions count from the first letter of the chain named.

Holding throughout (assay): PBM; 200 nM protein, PBS
What all share (conditions): dsDNA, one strand shown

The target in experiment [1] is T1, SIX6 (Homo sapiens, UniProt O95475 114-200, L167I).
T1 sequence: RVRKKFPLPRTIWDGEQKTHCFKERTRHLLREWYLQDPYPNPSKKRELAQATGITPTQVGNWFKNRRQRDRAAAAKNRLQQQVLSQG

Experiment [2] has as its target T2, SIX6 (Homo sapiens, UniProt O95475 114-200, L143V).
T2 sequence: T1 sequence with L30V, I54L

Experiment [3] addresses T3, SIX6 (Homo sapiens, UniProt O95475 114-200, H141N).
T3 sequence: T1 sequence with H28N, I54L

The target of experiment [4] is T4, SIX6 (Homo sapiens, UniProt O95475 114-200, T165P).
T4 sequence: T1 sequence with T52P, I54L

The target in experiment [5] is T5, SIX6 (Homo sapiens, UniProt O95475 114-200, L167M).
T5 sequence: T1 sequence with I54M

The target in experiment [6] is T6, SIX6 (Homo sapiens, UniProt O95475 114-200, L143M).
T6 sequence: T1 sequence with L30M, I54L

The target in experiment [7] is T7, SIX6 (Homo sapiens, UniProt O95475 114-200, L143I).
T7 sequence: T1 sequence with L30I, I54L

Experiment [8] concerns the target T8, SIX6 (Homo sapiens, UniProt O95475 114-200, T165G).
T8 sequence: T1 sequence with T52G, I54L

Experiment [9] concerns the target T9, SIX6 (Homo sapiens, UniProt O95475 114-200, T139Q).
T9 sequence: T1 sequence with T26Q, I54L

The target of experiment [10] is T10, SIX6 (Homo sapiens, UniProt O95475 114-200, T165A).
T10 sequence: T1 sequence with T52A, I54L

Experiment [11] concerns the target T11, SIX6 (Homo sapiens, UniProt O95475 114-200, L167V).
T11 sequence: T1 sequence with I54V

Experiment [12] deals with T12, SIX6 (Homo sapiens, UniProt O95475 114-200).
T12 sequence: T1 sequence with I54L

The target of experiment [13] is T13, SIX6 (Homo sapiens, UniProt O95475 114-200, T165I).
T13 sequence: T1 sequence with T52I, I54L

Take GTATCAGA: the binding signal is 11.1 upbm affinity estimate (log intensity, higher = more binding, comparable within an allelic series) with SIX6 [1]; 10.3 upbm affinity estimate (log intensity, higher = more binding, comparable within an allelic series) with SIX6 [2]; 11.1 upbm affinity estimate (log intensity, higher = more binding, comparable within an allelic series) with SIX6 [3]; 9.63 upbm affinity estimate (log intensity, higher = more binding, comparable within an allelic series) in the experiment with SIX6 [4]; 10.6 upbm affinity estimate (log intensity, higher = more binding, comparable within an allelic series) in the experiment with SIX6 [5]; 10.9 upbm affinity estimate (log intensity, higher = more binding, comparable within an allelic series) in the experiment with SIX6 [6]. The binding signal in the experiment with SIX6 [7] was 10.2 upbm affinity estimate (log intensity, higher = more binding, comparable within an allelic series); with SIX6 [8] it was 11.1 upbm affinity estimate (log intensity, higher = more binding, comparable within an allelic series); with SIX6 [9] it was 11.1 upbm affinity estimate (log intensity, higher = more binding, comparable within an allelic series); with SIX6 [10] it was 11.1 upbm affinity estimate (log intensity, higher = more binding, comparable within an allelic series); with SIX6 [11] it was 10.9 upbm affinity estimate (log intensity, higher = more binding, comparable within an allelic series); in the experiment with SIX6 [12], 10.9 upbm affinity estimate (log intensity, higher = more binding, comparable within an allelic series). The binding signal in the experiment with SIX6 [13] is 10.8 upbm affinity estimate (log intensity, higher = more binding, comparable within an allelic series).
Take GATACACC: the binding signal with SIX6 [1] was 11.1 upbm affinity estimate (log intensity, higher = more binding, comparable within an allelic series); with SIX6 [2], 10.4 upbm affinity estimate (log intensity, higher = more binding, comparable within an allelic series); in the experiment with SIX6 [3], 11.1 upbm affinity estimate (log intensity, higher = more binding, comparable within an allelic series); in the experiment with SIX6 [4] it was 9.65 upbm affinity estimate (log intensity, higher = more binding, comparable within an allelic series); with SIX6 [5], 10.7 upbm affinity estimate (log intensity, higher = more binding, comparable within an allelic series); with SIX6 [6] it was 10.9 upbm affinity estimate (log intensity, higher = more binding, comparable within an allelic series). The binding signal with SIX6 [7] is 10.4 upbm affinity estimate (log intensity, higher = more binding, comparable within an allelic series); with SIX6 [8] it was 11.2 upbm affinity estimate (log intensity, higher = more binding, comparable within an allelic series); with SIX6 [9] it was 11.2 upbm affinity estimate (log intensity, higher = more binding, comparable within an allelic series); in the experiment with SIX6 [10], 11.1 upbm affinity estimate (log intensity, higher = more binding, comparable within an allelic series); in the experiment with SIX6 [11] it was 10.9 upbm affinity estimate (log intensity, higher = more binding, comparable within an allelic series); with SIX6 [12] it was 11.1 upbm affinity estimate (log intensity, higher = more binding, comparable within an allelic series). Moreover, in the experiment with SIX6 [13], the binding signal is 10.9 upbm affinity estimate (log intensity, higher = more binding, comparable within an allelic series).
On to CAGGGCGC, for which the binding signal with SIX6 [1] is 9.09 upbm affinity estimate (log intensity, higher = more binding, comparable within an allelic series); with SIX6 [2], 8.83 upbm affinity estimate (log intensity, higher = more binding, comparable within an allelic series); with SIX6 [3] it was 9.07 upbm affinity estimate (log intensity, higher = more binding, comparable within an allelic series); with SIX6 [4], 9 upbm affinity estimate (log intensity, higher = more binding, comparable within an allelic series); with SIX6 [5], 8.98 upbm affinity estimate (log intensity, higher = more binding, comparable within an allelic series); in the experiment with SIX6 [6], 9.04 upbm affinity estimate (log intensity, higher = more binding, comparable within an allelic series). In addition, the binding signal in the experiment with SIX6 [7] is 8.98 upbm affinity estimate (log intensity, higher = more binding, comparable within an allelic series); with SIX6 [8], 9.07 upbm affinity estimate (log intensity, higher = more binding, comparable within an allelic series); with SIX6 [9] it was 8.97 upbm affinity estimate (log intensity, higher = more binding, comparable within an allelic series); in the experiment with SIX6 [10], 8.99 upbm affinity estimate (log intensity, higher = more binding, comparable within an allelic series); in the experiment with SIX6 [11], 9.01 upbm affinity estimate (log intensity, higher = more binding, comparable within an allelic series); with SIX6 [12] it was 9.01 upbm affinity estimate (log intensity, higher = more binding, comparable within an allelic series). In addition, the binding signal with SIX6 [13] was 8.97 upbm affinity estimate (log intensity, higher = more binding, comparable within an allelic series).
For the sequence ATCGATAC, the binding signal in the experiment with SIX6 [1] is 11.2 upbm affinity estimate (log intensity, higher = more binding, comparable within an allelic series); in the experiment with SIX6 [2], 10.5 upbm affinity estimate (log intensity, higher = more binding, comparable within an allelic series); with SIX6 [3], 11.2 upbm affinity estimate (log intensity, higher = more binding, comparable within an allelic series); with SIX6 [4], 9.79 upbm affinity estimate (log intensity, higher = more binding, comparable within an allelic series); with SIX6 [5] it was 10.6 upbm affinity estimate (log intensity, higher = more binding, comparable within an allelic series); in the experiment with SIX6 [6], 10.9 upbm affinity estimate (log intensity, higher = more binding, comparable within an allelic series). The binding signal with SIX6 [7] is 10.3 upbm affinity estimate (log intensity, higher = more binding, comparable within an allelic series); with SIX6 [8], 11.2 upbm affinity estimate (log intensity, higher = more binding, comparable within an allelic series); with SIX6 [9], 11.3 upbm affinity estimate (log intensity, higher = more binding, comparable within an allelic series); with SIX6 [10], 11.1 upbm affinity estimate (log intensity, higher = more binding, comparable within an allelic series); in the experiment with SIX6 [11] it was 11 upbm affinity estimate (log intensity, higher = more binding, comparable within an allelic series); with SIX6 [12], 11 upbm affinity estimate (log intensity, higher = more binding, comparable within an allelic series). Further, the binding signal in the experiment with SIX6 [13] is 11 upbm affinity estimate (log intensity, higher = more binding, comparable within an allelic series).
Regarding ATGATATC, the binding signal was 11.4 upbm affinity estimate (log intensity, higher = more binding, comparable within an allelic series) in the experiment with SIX6 [1]; 10.5 upbm affinity estimate (log intensity, higher = more binding, comparable within an allelic series) in the experiment with SIX6 [2]; 11.5 upbm affinity estimate (log intensity, higher = more binding, comparable within an allelic series) with SIX6 [3]; 9.88 upbm affinity estimate (log intensity, higher = more binding, comparable within an allelic series) with SIX6 [4]; 10.9 upbm affinity estimate (log intensity, higher = more binding, comparable within an allelic series) with SIX6 [5]; 11.2 upbm affinity estimate (log intensity, higher = more binding, comparable within an allelic series) in the experiment with SIX6 [6]. Further, the binding signal is 10.6 upbm affinity estimate (log intensity, higher = more binding, comparable within an allelic series) with SIX6 [7]; 11.6 upbm affinity estimate (log intensity, higher = more binding, comparable within an allelic series) with SIX6 [8]; 11.5 upbm affinity estimate (log intensity, higher = more binding, comparable within an allelic series) in the experiment with SIX6 [9]; 11.4 upbm affinity estimate (log intensity, higher = more binding, comparable within an allelic series) in the experiment with SIX6 [10]; 11.4 upbm affinity estimate (log intensity, higher = more binding, comparable within an allelic series) with SIX6 [11]; 11.3 upbm affinity estimate (log intensity, higher = more binding, comparable within an allelic series) with SIX6 [12]. In the experiment with SIX6 [13], the binding signal was 11.2 upbm affinity estimate (log intensity, higher = more binding, comparable within an allelic series).
With ATTGATAC, the binding signal in the experiment with SIX6 [1] was 11.4 upbm affinity estimate (log intensity, higher = more binding, comparable within an allelic series); with SIX6 [2], 10.5 upbm affinity estimate (log intensity, higher = more binding, comparable within an allelic series); with SIX6 [3], 11.5 upbm affinity estimate (log intensity, higher = more binding, comparable within an allelic series); with SIX6 [4], 9.95 upbm affinity estimate (log intensity, higher = more binding, comparable within an allelic series); with SIX6 [5], 10.8 upbm affinity estimate (log intensity, higher = more binding, comparable within an allelic series); in the experiment with SIX6 [6], 11.2 upbm affinity estimate (log intensity, higher = more binding, comparable within an allelic series). For the same sequence, the binding signal with SIX6 [7] was 10.5 upbm affinity estimate (log intensity, higher = more binding, comparable within an allelic series); with SIX6 [8] it was 11.4 upbm affinity estimate (log intensity, higher = more binding, comparable within an allelic series); in the experiment with SIX6 [9], 11.2 upbm affinity estimate (log intensity, higher = more binding, comparable within an allelic series); with SIX6 [10], 11.4 upbm affinity estimate (log intensity, higher = more binding, comparable within an allelic series); with SIX6 [11], 11.2 upbm affinity estimate (log intensity, higher = more binding, comparable within an allelic series); with SIX6 [12], 11.2 upbm affinity estimate (log intensity, higher = more binding, comparable within an allelic series). Also, the binding signal in the experiment with SIX6 [13] is 11.2 upbm affinity estimate (log intensity, higher = more binding, comparable within an allelic series).
